FMDV inh: High Throughput Screening for Foot and Mouth Disease Virus Antivirals. FMDV antiviral cell-based qHTS. Potency, µM (doses to about 57.9 µM), for inactives: at the top dose activity change, negative = inhibition, actives largely listed as inhibitors. 1.2% of 410,000 active. AID 1159524, 2015; calls by dose curve; tested in HEK293T cells; note: read-out not given here; potency is the fitted concentration of half-maximal effect; nearly all actives have a fitted effect of over 45% in size
MARV entry inh: qHTS for inhibitors of binding or entry into cells for Marburg Virus. Marburg virus pseudotyped entry inhibition, cell reporter. Potency, µM (highest dose often 37.8 µM), for the others: at the highest dose activity change, negative = inhibition, actives largely listed as inhibitors. 1.8% of 300,000 active. AID 540276, 2011; calls by dose curve; tested in HEK293 cells; note: potency is the fitted concentration of half-maximal effect
Lassa entry inh: qHTS for Inhibitors of binding or entry into cells for Lassa Virus; Lassa virus pseudotype entry inhibition, cell reporter; Potency, µM (series often up to 37.9 µM), for inactives: at the highest dose activity change, negative = inhibition, hits mostly inhibitors; 1.2% of 300,000 active; calls by dose curve; tested in HEK293 cells; note: potency is the fitted concentration of half-maximal effect; nearly all actives have a fitted effect of over 50% in size
HCMV inh: qHTS Assay for inhibitors of the human cytomegalovirus (HCMV) | AID 1259415, 2018 | 4.5% of 410,000 active | activity change, negative = inhibition, % at 57.5 µM | HFF cells, HCMV-luciferase reporter, 72 h; stronger effect = lower value; in the data active = activity change below about -60%; inconclusive = no clear call, values can overlap the other calls; inactive = above about -39%
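Cell-based, HFFs, 1000 cells/well, 16 h 37C; cpds in DMSO + HCMV-luc, MOI 1 PFU/cell; 72 h 37C; OneGlo luminescence after 5 min RT; norm. to buffer vs Salinomycin 10uM.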
HCV inh: qHTS Assay for Inhibitors of Hepatitis C Virus (HCV); Huh7.5.1 HCVcc-Cre infection, luciferase reporter, 44 h; Potency, µM (highest dose often 41.8 µM), for the others: at the highest dose activity change, negative = inhibition, most hits filed as inhibitors; 3.4% of 340,000 active; AID 651820, 2012; active = well fitted inhibition curve with a large enough effect; inconclusive = small, poorly fitted or top-dose-only effect, or another doubt; inactive = no such curve, though single readings can be large or run the other way; note: potency is the fitted concentration of half-maximal effect
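Antiviral activity was scored by luciferase reporter output from cells infected with HCVcc-Cre (~0.5 moi) in presence of compound, 44 h infection period, cells seeded 1,000/well 4 h prior.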
Numbers without * were called inactive; ? = inconclusive; nt = not tested or not shown; [ ] = remark or other dose. Rows were chosen to be rich in hits. Some 7.9% of all compounds tested hit in one or more screens of this group. % is set by controls: 0 for no effect and ±100 for the full control effect.

SMILES	FMDV inh	MARV entry inh	Lassa entry inh	HCMV inh	HCV inh
COc1cc(OC)c(OC)cc1/C=N/NC(=O)c1cc(-c2cccn2C)n[nH]1	-1%	-9%	-6%	3	10%
COc1ccc(/C=C2/SC(=S)N(CCCC(=O)Nc3cccc(O)c3)C2=O)cc1	4%	7.9µM*	?	-97*	?
COc1ccc(NC(=O)Cn2cc(C#N)c3ccccc32)cc1	-8%	?	-3%	-10	1%
C[C@H]1CCCC(=O)CCC/C=C/c2cc(O)cc(O)c2C(=O)O1	?	-8%	nt	-99*	8%
CCC1CN(C(=O)Nc2ccccc2C(F)(F)F)c2ccccc2O1 (stereo not drawn)	-8%	nt	?	53	nt
CCOc1ccc(CCNC(=O)c2ccc(C)c(-n3cnc4cccnc43)c2)cc1	-19%	nt	-20%[46.1 µM]	0	nt
Cc1cc2oc(=O)cc(CN(C)Cc3ccccc3)c2cc1C(C)C	-24%	?	-3%	-32	8.9µM*
CN(C)CCC(Oc1ccccc1OCc1ccccc1)c1ccccc1 (stereo not drawn)	-8%	?	?	-34	-9%
CCn1c(SCC(=O)N/N=C/c2cc(OC)c(OC)c(OC)c2)nc2ccccc21	25µM*	?	-16%	-18	?
O=C(NC1CCCC1)c1cccc(S(=O)(=O)N2CCOCC2)c1	0%	nt	nt	-103*	-1%
COc1cccc(OC)c1OCCN1CCC(C(=O)NC(c2ccc3c(c2)OCO3)c2ccccn2)CC1 (stereo not drawn)	-6%	nt	nt	-61*	nt
Cc1cccc(NC(=O)N2CCC(C(=O)c3ccc(F)cc3)CC2)c1	24%	-29%[46.1 µM]	25%	-64*	?
Nn1cnnc1N/N=C\c1ccc(-c2ccccc2[N+](=O)[O-])o1	1%	?	14µM*	105	-22%
COc1ccc(NC(=O)C2CCCN(S(=O)(=O)c3ccc(C)cc3)C2)cc1OC (stereo not drawn)	22µM*	?	-5%	25	-22%
Cc1ccc(S(=O)(=O)CCC(=O)Nc2nc(-c3ccccn3)cs2)cc1	?	nt	nt	?	13µM*
COc1ccc(OCCN(C)C(=O)c2cccc(S(=O)(=O)N(C)c3ccccc3)c2)cc1	-20%	-56%	-18%	-15	14µM*
O=C1[C@@H]2Cc3c([nH]c4ccccc34)C(c3cccc(Br)c3)N2C(=O)CN1C1CCN(Cc2ccccc2)CC1 (stereo partly drawn)	-23%	?	?	4	?
NS(=O)(=O)c1ccc(N=Nc2c(O)[nH]c3ccc(-c4cnco4)cc23)cc1	nt	nt	13µM*	nt	nt
O=[N+]([O-])c1ccc(S(=O)(=O)Nc2ccncc2)cc1	-15%	5%	2%	-26	-8%
COc1cccc(C(=O)N2CCCC(c3nc(SCCN4CCOCC4)ncc3C)C2)c1 (stereo not drawn)	-24%	nt	nt	nt	nt
CCOCCOC(=O)c1ccc(NC(=O)/C=C/c2ccc(OC)c(OC)c2)cc1	20µM*	nt	-2%[46.1 µM]	-2	nt
CC1(C)Cc2ccccc2-c2nnc(SCC(=O)Nc3nc4ccccc4s3)n21	?	-27%	1%	-83*	-2%
COc1ccccc1/C=C/C(=O)c1ccccc1	1%	nt	nt	6	-19%
CCOC(=O)c1ccc(N=c2sc(C(=O)OC)cc(=O)n2Cc2ccc3c(c2)OCO3)cc1	?	-1%	nt	-14	-15%
COc1ccc(C2(c3ccc(OC)cc3)NC(=O)N(CC(=O)Nc3ccc(OC(F)F)cc3)C2=O)cc1	?	?	?	12	13µM*
SMILES	FMDV inh	MARV entry inh	Lassa entry inh	HCMV inh	HCV inh
CCOc1ccc(S(=O)(=O)NCCc2c(C)[nH]c3c(Cl)cccc23)cc1C	15%	-15%[46.1 µM]	-21%[46.1 µM]	?	nt
Cc1ccnc(NS(=O)(=O)c2ccc(NC(=O)c3ccc([N+](=O)[O-])s3)cc2)n1	-10%	-28%	?	-96*	4%
Cc1ccc(C2=NN(C(=O)CCl)C(c3cccs3)C2)o1 (stereo not drawn)	14µM*	?	?	-100*	?
O=[N+]([O-])c1cccc(-c2cc(-c3cc(Br)ccc3O)[nH]n2)c1	28µM*	?	?	?	10µM*
Cc1csc2nc(COc3ccc(NC(=O)C(C)C)cc3)cc(=O)n12	4%	?	23%[46.1 µM]	37	nt
COc1cc(SC)ccc1C(=O)NCCOc1ccc(F)cc1	14%	-6%	?	55	-11%
C/C(=N/NC(=O)c1cc2ccccc2cc1O)c1ccco1	14%	nt	nt	-73*	-17%
COc1cc(C[C@@H]2C(=O)OC[C@H]2Cc2ccc(OC)c(OC)c2)ccc1O	20µM*	nt	nt	-90*	?
c1ccc(-c2ccc(OCCCNC3CCCC3)cc2)cc1	-29%	?	-25%	-21	11µM*
O=C(NC(=S)Nc1ccccc1N1CCCC1)c1ccc([N+](=O)[O-])cc1	-7%	-4%	-24%	?	?
Cc1nc(NC(=O)c2cc3c(s2)CCCCC3)sc1C(=O)N(C)C	58%	17%	-23%	1	11µM*
CC1CCN(c2nc3ccc(C(=O)O)cc3s2)CC1	?	?	0.63µM*	-78*	25%
O=C(NCCCO)c1cc2c([nH]c3ccccc32)c(-c2ccccc2)n1	-29%	?	0%[46.1 µM]	-28	10µM*
CCOC(=O)COc1cc([N+](=O)[O-])cc2cccnc12	-11%	16%[46.1 µM]	17%[46.1 µM]	-29	6%
O=C1/C(=C\c2ccc3c(c2)OCO3)CCC/C1=C/c1ccc2c(c1)OCO2	3%	9%	8%	-89*	-5%
Cc1cc(C)cc(OCc2cc(=O)n3c(-c4ccccc4)csc3n2)c1	0%	-1%[46.1 µM]	4%[46.1 µM]	7	nt
Cc1nnc(NC(=O)C2CCN(S(=O)(=O)c3cc([N+](=O)[O-])ccc3Cl)CC2)o1	-11%	nt	nt	?	13%
Cc1ccc(-n2nnnc2SCC(=O)c2cc(C)n(-c3cc(C)on3)c2C)cc1	nt	1%	12µM*	-9	?
Cc1ccc(NC(=O)c2c(NC(=O)C(F)(F)F)sc3c2CCCCC3)cc1	?	nt	?	-100*	nt
Nc1cc(-c2ccc(Br)cc2)nn1Cc1ccccc1	-11%	-24%[46.1 µM]	?	-77*	1.3µM*
CCCCN1CCc2nc(Nc3ccc(OC)cc3OC)ncc2C1	-12%	nt	-11%[46.1 µM]	2	nt

Assay outcomes deposited in PubChem BioAssay by National Center for Advancing Translational Sciences (NCATS).
